Results as given in PubChem BioAssay (NCATS).
Results filed as inconclusive are left out. Active and inactive are the calls of the source. Unless noted, the call rests on the fitted dose curve; in most records, active means well fitted curve in the direction sought with a large enough effect; inconclusive means small, poorly fitted or top-dose-only effect, or another doubt; inactive means no such curve, though single readings can be large; an effect the other way counts as inactive or inconclusive.

Experiments:
[1] = Cell Viability - Hek293 (AID 427;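 active means compounds whose dose-response curve shows a full or clear partial loss of cell viability, called from curve shape rather than a numeric limit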;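 further: potency means the concentration at half of the fitted maximal effect; cells exposed to compound for 40 hours at 37 °C before reading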); conditions: qHTS
Procedure, shortened: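 Luminescent ATP content (CellTiter-Glo, 20 min at room temperature) was measured after a 40 hr, 37 °C compound exposure of HEK293 cells. AC50 values came from Hill-equation fits of qHTS concentration-response data normalized to DMSO and 100 uM tamoxifen.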

[2] = Cell Viability - HepG2 (AID 433; calls by dose curve;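 further: potency means the concentration at half of the fitted maximal effect; potency for ATP loss meaning cytotoxicity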); conditions: qHTS
Procedure, shortened: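 In this qHTS format, a 40 h, 37 °C compound incubation of HepG2 cells in complete medium precedes a 20 min CellTiter-Glo step at room temperature. Tamoxifen and doxorubicin serve as positive controls; Hill-equation fits yield AC50.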

[3] = Cell Viability - MRC5 (AID 434; calls by dose curve;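 further: potency means the concentration at half of the fitted maximal effect; potency reflects cytotoxicity seen as loss of intracellular ATP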); conditions: MRC5 lung fibroblast viability, qHTS
Procedure, shortened: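 MRC5 normal human lung fibroblasts, 1500 cells/well, exposed to compound for 40 hr at 37 C. Cellular ATP was read by CellTiter-Glo luminescence; data normalized to DMSO and 100 uM tamoxifen, with AC50 from Hill fits.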

[4] = Cell Viability - H-4-II-E (AID 543); conditions: H-4-II-E rat hepatoma viability; series mostly up to 92.2 µM; further: nearly all actives have a fitted effect of over 35% in size
Procedure, shortened: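 Rat hepatoma H-4-II-E cells, 1500 per well, treated 40 h at 37 °C in complete medium. Cellular ATP read by CellTiter-Glo luminescence; AC50 from Hill fits of concentration-response.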

[5] = Cell Viability - LYMP1-003 - Assay at 24 hr (AID 963); conditions: LYMP1-003 lymphoblastoid cell viability; series mostly up to 92.2 µM
Procedure, shortened: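 Human lymphoblastoid LYMP1-003 cells, 2500/well, treated 24 h at 37 C in complete medium. Viability read as intracellular ATP by CellTiter-Glo luminescence after 30 min at room temperature; AC50 from Hill-equation fits of qHTS concentration-response.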

[6] = Cell Viability - LYMP1-003 - Assay at 40 hr (AID 964); conditions: LYMP1-003 lymphoblastoid viability; series mostly up to 92.2 µM; further: nearly all actives have a fitted effect of over 60% in size
Procedure, shortened: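 LYMP1-003 human lymphoblastoid cells, 2500/well, preincubated 5 h at 37 C, then treated with compound for 40 h at 37 C. Intracellular ATP read by CellTiter-Glo luminescence after 30 min at room temperature; AC50 from Hill-equation fits.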

[7] = Cell Viability - LYMP2-003 (AID 965); conditions: LYMP2-003 lymphoblastoid cell viability; series mostly up to 92.2 µM;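 further: cells exposed to compounds for 24 h before reading; nearly all actives have a fitted effect of over 50% in size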
Procedure, shortened: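 qHTS, human lymphoblastoid line, 2500 cells/well, complete medium. 24 h drug, 37 C. ATP-based luminescent readout; Hill-fit AC50.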

[8] = Cell Viability - LYMP2-005 (AID 967); conditions: LYMP2-005 lymphoblastoid cell viability; series mostly up to 92.2 µM
Procedure, shortened: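 Luciferase-based ATP quantitation served as the viability measure in human lymphoblastoid LYMP2-005 cells exposed to test compounds for 24 h at 37 C in complete culture medium. Potency (AC50) was obtained by fitting concentration-response curves with the Hill equation.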

[9] = Cell Viability - LYMP2-013 (AID 970); conditions: LYMP2-013 lymphoblastoid cells viability; series mostly up to 92.2 µM; further: nearly all actives have a fitted effect of over 55% in size
Procedure, shortened: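 Human lymphoblastoid LYMP2-013 cells, 2500/well, treated 24 h at 37 C in complete medium; viability as intracellular ATP by CellTiter-Glo luminescence after 30 min. AC50 from Hill fits of qHTS concentration-response.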

[10] = Cell Viability - LYMP2-015 (AID 971); conditions: LYMP2-015 lymphoblastoid cell viability; series mostly up to 92.2 µM; further: nearly all actives have a fitted effect of over 55% in size
Procedure, shortened: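 LYMP2-015 human lymphoblastoid cells (2500/well) in complete medium, compound-treated 24 h at 37 C; viability read as cellular ATP by CellTiter-Glo luminescence after 30 min at room temperature. AC50 from Hill-equation fits of qHTS concentration-response data.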

[11] = Cell Viability - LYMP2-019 (AID 973); conditions: LYMP2-019 lymphoblastoid cell line viability; series mostly up to 92.2 µM; further: nearly all actives have a fitted effect of over 55% in size
Procedure, shortened: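 Human lymphoblastoid LYMP2-019 cells (2500/well) preincubated 5 h at 37 C, then treated 24 h at 37 C in complete medium. Viability by CellTiter-Glo ATP luminescence after 30 min at room temperature; AC50 from Hill fits.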

[12] = Cell Viability - LYMP2-002 (AID 977); conditions: LYMP2-002 lymphoblastoid cell viability, qHTS; series mostly up to 92.2 µM;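 further: compound exposure lasted 24 h at 37 °C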
Procedure, shortened: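 Human lymphoblastoid LYMP2-002 cells, 2500 per well, exposed to compounds for 24 h at 37 C in complete medium; viability read as intracellular ATP by CellTiter-Glo luminescence, AC50 from Hill fits.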

[13] = Cell Viability - LYMP2-008 (AID 980); conditions: LYMP2-008 lymphoblastoid cell viability, qHTS; series mostly up to 92.2 µM; further: nearly all actives have a fitted effect of over 60% in size
Procedure, shortened: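 LYMP2-008 lymphoblastoid cells (2500/well) plated 5 h, then treated 24 h at 37 C in complete medium. Viability read as intracellular ATP by CellTiter-Glo luminescence after 30 min at room temperature; AC50 from Hill fits.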

[14] = Cell Viability - LYMP2-010 (AID 981); conditions: LYMP2-010 lymphoblastoid cell viability, qHTS; series mostly up to 92.2 µM; further: nearly all actives have a fitted effect of over 55% in size
Procedure, shortened: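 Human lymphoblastoid LYMP2-010 cells (2500/well) treated 24 h at 37 C in complete medium; viability read as intracellular ATP by CellTiter-Glo luminescence. AC50 from Hill fits of concentration-response data; tetraoctylammonium bromide positive control.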

[15] = Cell Viability - LYMP2-016 (AID 984); conditions: LYMP2-016 lymphoblastoid cell viability, qHTS; series mostly up to 92.2 µM; further: nearly all actives have a fitted effect of over 55% in size
Procedure, shortened: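 Concentration-dependent ATP depletion measured in LYMP2-016 lymphoblastoid cells, 24 h, 37 C; luciferase-based luminescent detection; Hill-equation AC50.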

[16] = Cell Viability - LYMP2-018 (AID 985); conditions: LYMP2-018 lymphoblastoid cells, viability (qHTS); series mostly up to 92.2 µM;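 further: compound exposure lasted 24 hr at 37 °C; nearly all actives have a fitted effect of over 50% in size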
Procedure, shortened: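 Human lymphoblastoid LYMP2-018 cells, 2500/well, settled 5 hr at 37 C then exposed to compound 24 hr at 37 C; intracellular ATP measured by CellTiter-Glo luminescence. AC50 from Hill-equation concentration-response fits.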

[17] = Cell Viability - LYMP2-020 (AID 986); conditions: series mostly up to 92.2 µM; further: nearly all actives have a fitted effect of over 55% in size
Procedure, shortened: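 Human lymphoblastoid LYMP2-020 cells (2500/well) preincubated 5 h at 37 C, then treated 24 h at 37 C. Viability measured as intracellular ATP by CellTiter-Glo luminescence after 30 min at room temperature; AC50 from Hill fits.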

[18] = Cell Viability - LYMP2-022 (AID 987); conditions: LYMP2-022 lymphoblastoid cell viability; series mostly up to 92.2 µM; further: nearly all actives have a fitted effect of over 55% in size
Procedure, shortened: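 LYMP2-022 lymphoblastoid cells (2500/well, complete medium) were treated with compounds for 24 hours at 37 C; intracellular ATP was then read by CellTiter-Glo luminescence after 30 min at room temperature. AC50 values were derived from Hill-equation fits.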

[19] = Cell Viability - LYMP1-002 - Assay at 24 hr (AID 993); conditions: LYMP1-002 lymphoblastoid cells viability; series mostly up to 92.2 µM
Procedure, shortened: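 Human lymphoblastoid LYMP1-002 cells (2500/well) treated 24 h at 37 °C; viability as intracellular ATP by CellTiter-Glo luminescence. Tetraoctylammonium bromide as positive control; AC50 from Hill-equation fits of qHTS concentration-response.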

[20] = Cell Viability - LYMP1-002 - Assay at 40 hr (AID 994); conditions: LYMP1-002 lymphoblastoid cell viability; series mostly up to 92.2 µM; further: nearly all actives have a fitted effect of over 60% in size
Procedure, shortened: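 LYMP1-002 human lymphoblastoid cells (2500/well, complete medium) were treated with compounds for 40 hr at 37 C. Intracellular ATP was measured by CellTiter-Glo luminescence, and AC50 values came from Hill-equation fits of concentration-response data; tetraoctylammonium bromide was the positive control.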

Measured: Potency

ClC(Cl)c1ccccc1
inactive: [1] > 92 µM | [2] > 92 µM | [3] > 92 µM | [4] | [5] | [6] | [7] | [8] | [9] | [10] | [11] | [12] | [13] | [14] | [15] | [16] | [17] | [18] | [19] | [20]

C=CCOCC1CO1 (stereo unspecified)
inactive: [1] > 92 µM | [2] > 92 µM | [3] > 92 µM | [4] | [5] | [6] | [7] | [8] | [9] | [10] | [11] | [12] | [13] | [14] | [15] | [16] | [17] | [18] | [19] | [20]

O=[N+]([O-])c1cc(Cl)c(Cl)cc1Cl
inactive: [1] > 92 µM | [2] > 92 µM | [4] | [5] | [6] | [7] | [8] | [9] | [10] | [11] | [12] | [13] | [14] | [15] | [16] | [17] | [18] | [19] | [20]

NC1CCC(CC2CCC(N)CC2)CC1 (stereo unspecified)
inactive: [1] > 92 µM | [2] > 92 µM | [3] > 92 µM | [5] | [6] | [7] | [8] | [9] | [10] | [11] | [12] | [13] | [14] | [15] | [16] | [17] | [18] | [19] | [20]

O=C(O)CCl
inactive: [3] > 92 µM | [4] | [5] | [6] | [7] | [8] | [9] | [10] | [11] | [12] | [13] | [14] | [15] | [16] | [17] | [18] | [19] | [20]

Cc1ccc(N=C=O)cc1N=C=O
inactive: [1] > 92 µM | [2] > 92 µM | [3] > 92 µM | [4] | [5] | [6] | [7] | [8] | [9] | [10] | [11] | [12] | [13] | [14] | [15] | [16] | [17] | [18] | [19] | [20]
